Data reported in PubChem BioAssay AID651592 (Sanford-Burnham Center for Chemical Genomics, 2012).
Calls of active or inactive are those of the source.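 How the source made its calls: active means NF-kB reporter IC50 at most 10 µM, IL-8 IC50 within fivefold of it with bacterial filtrate but not with TNF-alpha; inactive means the rest.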

test: inhibitors of NFkB activation in CF airway cells, SAR follow-up, KKLEB cells, panel, IL8 HTRF, NFkB-GFP (AID 651592); settings: PAF/TNFa-induced NFkB-GFP / IL8 HTRF, CF-PAF assay, mean of runs;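 further: immortalized cystic fibrosis airway epithelial KKLEB cells with an NF-kB GFP reporter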

Row | SMILES | outcome
1 | O=C(Nc1ccc(N2CCN(C(=O)c3ccc(F)cc3)CC2)cc1)c1cccnc1 | inactive
2 | O=C(Nc1ccc(N2CCN(C(=O)c3ccc(F)cc3)CC2)cc1)c1cccc(Br)c1 | inactive
3 | O=C(Nc1ccc(N2CCN(C(=O)c3ccc(F)cc3)CC2)cc1)c1ccccc1 | inactive
4 | O=C(Nc1ccc(N2CCN(C(=O)c3ccccc3F)CC2)cc1)c1ccncc1 | inactive
5 | O=C(Nc1ccc(N2CCN(C(=O)c3ccccc3Cl)CC2)cc1)c1ccccc1 | active
6 | O=C(Nc1ccc(N2CCN(C(=O)c3ccccc3Cl)CC2)cc1)c1cncc(Br)c1 | active
7 | O=C(Nc1ccc(N2CCN(C(=O)c3ccccc3Cl)CC2)cc1)c1ccncc1 | inactive
8 | O=C(Nc1ccc(N2CCN(C(=O)c3ccccc3F)CC2)cc1)c1cccnc1 | inactive
9 | O=C(Nc1ccc(N2CCN(C(=O)c3ccccc3Cl)CC2)cc1)c1ccccn1 | inactive
10 | O=C(Nc1ccc(N2CCN(C(=O)c3ccccc3Cl)CC2)cc1)c1cccc(Br)c1 | inactive
11 | O=C(Nc1ccc(N2CCN(C(=O)c3ccccc3)CC2)cc1)c1cccnc1 | inactive
12 | O=C(Nc1ccc(N2CCN(C(=O)c3ccccc3F)CC2)cc1)c1cc(Br)cc(Br)c1 | inactive
13 | CCOc1ccc(NCc2cc3c(C(C)(C)C)nn(-c4ccccc4)c3[nH]c2=O)cc1 | inactive
14 | O=C(Nc1ccc(N2CCN(C(=O)c3ccccc3)CC2)cc1)c1ccccn1 | inactive
15 | CCOc1ccc(NCc2cc3c(-c4ccc(OC)c(OC)c4)nn(-c4ccccc4)c3[nH]c2=O)cc1 | inactive
16 | Cc1ccc(NCc2cc3c(C(C)(C)C)nn(-c4ccccc4)c3[nH]c2=O)cc1 | inactive
17 | O=C(Nc1ccc(N2CCN(C(=O)c3ccccc3)CC2)cc1)c1cccc(Br)c1 | inactive
18 | O=C(Nc1ccc(N2CCN(C(=O)c3ccccc3)CC2)cc1)c1cc(Br)cc(Br)c1 | inactive
